Source: PubChem
Rows were chosen to be rich in hits. Some 1% of all compounds tested hit in one or more screens of this group.
Eya2 phos inh: qHTS Assay for Inhibitors of the Phosphatase Activity of Eya2. Protein phosphatase EYA2 (Homo sapiens), O00167. actives 0.006% (n = 330,000). AID 488837, 2010. recombinant Eya2, OMFP fluorescence dephosphorylation (OMFP is methylfluorescein phosphate). Potency, µM (top dose mostly 76.9 µM), actives largely listed as inhibitors
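Eya2 protein (added as 0.2 uM solution) was preincubated with compound for 10 min at ambient temperature in 50 mM HEPES pH 7.5, 50 mM NaCl, 5 uM MgCl2, 0.05% BSA, 1 mM DTT. OMFP (added at 50 uM) then reacted 10 min; fluorescence read at 485/525 nm.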
USP2a inh: qHTS Assay for Inhibitors of Ubiquitin-specific Protease USP2a Using CHOP2 as the Reporter. Ubiquitin carboxyl-terminal hydrolase 2 (Homo sapiens), O75604. USP2 core, Ub-CHOP2 coupled fluorogenic reporter, 485/531. Potency, µM (titrated, usually from 38.3 µM), hits mostly inhibitors. actives 0.01% (n = 330,000). AID 463254, 2010
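USP2 core (10nM final) preincubated 30min RT with compound in 20mM Tris-HCl pH 8.0, 2mM CaCl2, 2mM beta-mercaptoethanol, 0.05% CHAPS; 25nM Ub-CHOP2 plus 25nM reporter substrate added, fluorescence (Ex485/Em531) read after 60min.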
RGS4 inhibitor: Inhibitors of Regulator of G Protein Signaling (RGS) 4: qHTS. Regulator of G-protein signaling 4 (Homo sapiens), P49798. Transcreener GDP fluorescence polarization, RGS4-accelerated GTP hydrolysis. Potency, µM (top dose mostly 114 µM), most hits filed as inhibitors. actives 0.039% (n = 390,000). AID 504845, 2011; also: nearly all actives have a fitted effect of over 75% in size
Target sequence (P49798 whole entry, looked up): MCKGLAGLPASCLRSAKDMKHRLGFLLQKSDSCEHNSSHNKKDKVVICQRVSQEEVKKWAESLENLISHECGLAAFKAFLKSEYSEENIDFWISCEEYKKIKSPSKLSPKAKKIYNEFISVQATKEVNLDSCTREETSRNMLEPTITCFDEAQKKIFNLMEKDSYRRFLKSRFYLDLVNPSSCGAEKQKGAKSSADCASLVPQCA
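MLSMR compounds (23 nl, pin-transferred) preincubated 10 min at room temperature with a 500nM (2x) first reagent, then RGS4 at 900nM (2x) plus Transcreener GDP mix added; fluorescence polarization (620/688 nm) read before and after 90 min at 30 °C.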
GALK inh: qHTS Assay for Inhibitors of Human Galactokinase (GALK) | P51570 | Potency, µM (top dose mostly 57.5 µM), hits mostly inhibitors | Purified GALK, Kinase-Glo residual ATP luminescence | actives 0.007% (n = 270,000)
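5 nM enzyme, 35 uM ATP, 100 uM galactose, 20 mM HEPES pH8.0, 5 mM MgCl2; 1 h RT; residual ATP by Kinase-Glo Plus luminescence, qHTS format.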
TrxR1 substrate: qHTS Assay for Substrates of Mammalian Selenoprotein Thioredoxin Reductase 1 (TrxR1): qHTS | Thioredoxin reductase 1, cytoplasmic (Rattus norvegicus), O89049 | purified TrxR1 substrate turnover, NADPH consumption readout | Potency, µM (titrated, usually from 114 µM) | actives 0.01% (n = 390,000) | AID 588456, 2011; also: nearly all actives have a fitted effect of over 50% in size
Target sequence (O89049 whole entry, looked up): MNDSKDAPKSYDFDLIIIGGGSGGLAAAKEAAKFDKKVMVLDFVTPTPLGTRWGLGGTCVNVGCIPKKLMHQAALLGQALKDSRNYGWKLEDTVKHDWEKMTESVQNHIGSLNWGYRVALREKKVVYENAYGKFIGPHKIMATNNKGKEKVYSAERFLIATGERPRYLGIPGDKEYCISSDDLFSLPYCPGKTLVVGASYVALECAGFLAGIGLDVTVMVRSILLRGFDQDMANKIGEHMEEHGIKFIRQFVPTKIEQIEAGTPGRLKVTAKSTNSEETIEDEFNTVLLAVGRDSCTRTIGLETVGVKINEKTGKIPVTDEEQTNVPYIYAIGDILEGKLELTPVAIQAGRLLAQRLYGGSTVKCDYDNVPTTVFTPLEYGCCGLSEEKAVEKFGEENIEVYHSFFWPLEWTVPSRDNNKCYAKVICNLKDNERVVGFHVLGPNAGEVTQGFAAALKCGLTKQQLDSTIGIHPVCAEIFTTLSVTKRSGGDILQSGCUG
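Rat TrxR1, dispensed at 90 nM, was prereduced with 400 uM NADPH (final) for 5 min at ~22 deg C, then incubated with compound 15 min before 400 uM selenite. A first-read NADPH fluorescence drop versus no-compound background flagged substrates.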
TrxR1 inh: qHTS Assay for Inhibitors of Mammalian Selenoprotein Thioredoxin Reductase 1 (TrxR1): qHTS. recombinant rTrxR1, NADPH fluorescence consumption, selenite substrate. Potency, µM (series often up to 114 µM), hits mostly inhibitors. actives 1% (n = 390,000); also: nearly all actives have a fitted effect of over 65% in size
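Rat TrxR1 (90 nM in the dispensed reagent) was pre-reduced with 400 uM NADPH for 5 min at room temperature, then incubated with compound for 15 min. After 400 uM selenite was added, NADPH fluorescence (Ex 340/Em 450 nm) was followed for 8 min.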
Hits are given with their value; ! = repeats disagree; [ ] = another dose, or the depositor's remark. Calls follow the shape of the dose curve; as a rule, active = well fitted curve in the direction sought with a large enough effect; inconclusive = small, poorly fitted or top-dose-only effect, or another doubt; inactive = no such curve, though single readings can be large; an effect the other way counts as inactive or inconclusive.

CCCS(=O)(=O)c1nnnn1-c1cccc(OC)c1 was read as Eya2 phos inh inactive, USP2a inh inactive, RGS4 inhibitor inactive, GALK inh inactive, TrxR1 substrate inactive and TrxR1 inh 3.5µM.
Cc1ccc(C(=O)N2NC(c3ccccc3F)C3C(=O)N(c4cccc(C)c4)C(=O)C32)cc1 (stereo not drawn) was read as Eya2 phos inh inactive, USP2a inh inactive, RGS4 inhibitor inactive, TrxR1 substrate inactive and TrxR1 inh inactive.
Cc1ccc(C(=O)NCc2ccccc2)cc1NC(=O)c1nsc2ccccc12 was read as RGS4 inhibitor inactive, TrxR1 substrate inactive and TrxR1 inh inactive.
For O=S(=O)(O)c1ccc2c(N=Nc3ccc(S(=O)(=O)O)c4ccccc34)c(O)c(S(=O)(=O)O)cc2c1 the results were TrxR1 substrate inactive and TrxR1 inh 71µM.
`CC(C)(C)OC1NS(=O)(=O)OCC1NCOC(Cl)(Cl)Cl` (stereo not drawn) gave Eya2 phos inh inactive, USP2a inh inactive, RGS4 inhibitor inactive, TrxR1 substrate inactive and TrxR1 inh 1.8µM.
O=C(Nc1ccc(NC(=O)c2ccccc2F)cn1)c1ccco1 was read as Eya2 phos inh inactive, USP2a inh inactive, RGS4 inhibitor inactive, GALK inh inactive, TrxR1 substrate inactive and TrxR1 inh 14µM.
For CC(Oc1ccccc1)C(=O)N[C@@H]1C(=O)N2C(C(=O)OCC3CCCCC3)C(C)(C)S[C@H]12 (stereo partly drawn) the results were TrxR1 substrate inactive and TrxR1 inh inactive.
O=C(/C=C/c1ccccc1)c1cc(Br)ccc(=O)c1O was read as Eya2 phos inh inactive, USP2a inh inactive, RGS4 inhibitor inconclusive, GALK inh inactive, TrxR1 substrate inactive and TrxR1 inh inconclusive.
For O=[N+]([O-])c1ccc(/C=C2\C=Cc3ccccc32)cc1 the results were TrxR1 substrate inactive and TrxR1 inh inactive.
`C=CC[n+]1cccc2cc(Br)ccc21` gave TrxR1 substrate inactive and TrxR1 inh inactive.
`O=C(OCn1ncc(Cl)c(Cl)c1=O)c1ccccc1Cl` gave Eya2 phos inh inactive, USP2a inh inactive, RGS4 inhibitor inactive, GALK inh inactive, TrxR1 substrate inactive and TrxR1 inh 8.9µM.
O=S1(=O)c2c(F)cccc2OC(COCc2ccccc2)CN1C1CCCC1 (stereo not drawn) was read as RGS4 inhibitor inactive, TrxR1 substrate inactive and TrxR1 inh inactive.
CN(C)CCCN(C(=O)c1ccc2c(c1)OCCO2)c1nc2cc3c(cc2s1)OCO3 was read as Eya2 phos inh inactive, USP2a inh inactive, RGS4 inhibitor inactive, GALK inh inactive, TrxR1 substrate inactive and TrxR1 inh inactive.
For O=C(O)CCS(=O)(=O)c1nc(-c2cccs2)cc(C(F)(F)F)n1 the results were Eya2 phos inh inactive, USP2a inh inactive, RGS4 inhibitor inactive, GALK inh inactive, TrxR1 substrate inactive and TrxR1 inh inconclusive.
Screening CCc1nnc(NC(=O)c2ccc(-c3ccc(Cl)cc3)o2)s1 returned Eya2 phos inh inactive, USP2a inh inactive, RGS4 inhibitor inactive, GALK inh inactive, TrxR1 substrate inactive and TrxR1 inh inactive.
CCc1ccc(C(=O)C[N+]2(C)CCOCC2)cc1 was read as TrxR1 substrate inactive and TrxR1 inh inactive.
For Cc1ccc(N(C(=O)CCl)C(C(=O)NC2CCCCC2)c2cccnc2)cc1C (stereo not drawn) the results were Eya2 phos inh inactive, USP2a inh inactive, RGS4 inhibitor inactive, GALK inh inactive, TrxR1 substrate inactive and TrxR1 inh 10µM.
`Cc1ccc(/C=C/C(=O)Nc2cccc3cccnc23)o1` gave Eya2 phos inh inactive, USP2a inh inactive, RGS4 inhibitor inactive, GALK inh inactive, TrxR1 substrate inactive and TrxR1 inh 50.1µM.
`O=C1OC(NC(=O)c2ccccc2)C(n2cc(CO)nn2)=C1Cl` (stereo not drawn) gave Eya2 phos inh inactive, USP2a inh inactive, RGS4 inhibitor inconclusive, GALK inh inactive, TrxR1 substrate inactive and TrxR1 inh 10µM.
Cc1snnc1C(=O)NC(=S)Nc1ccccc1 was read as Eya2 phos inh inactive, USP2a inh inactive, RGS4 inhibitor inactive, GALK inh inactive, TrxR1 substrate inactive and TrxR1 inh 15.8µM.
Screening Cc1cccc(-n2c(C)nnc2SCC(=O)NC(C)c2ccco2)c1 (stereo not drawn) returned TrxR1 substrate inactive and TrxR1 inh inactive.
Screening O=C(N/N=C/C=C\c1ccco1)c1cccs1 returned Eya2 phos inh inactive, USP2a inh inactive, RGS4 inhibitor inconclusive, GALK inh inactive, TrxR1 substrate inactive and TrxR1 inh inconclusive.
Screening CC(C)(C)n1ncc2c(=O)n(Cc3ccccc3F)cnc21 returned TrxR1 substrate inactive and TrxR1 inh inactive.
`CCCN1CNc2c(c(=O)[nH]c(=S)n2CCc2cccc(C)c2C)C1` gave RGS4 inhibitor inactive, TrxR1 substrate inactive and TrxR1 inh inactive.
For O=C1C(Cl)=C(N2CCCCC2)C(=O)C(Cl)=C1c1cnc(N2CCCCC2)s1 the results were Eya2 phos inh inactive, USP2a inh inactive, RGS4 inhibitor inconclusive, GALK inh inactive, TrxR1 substrate inactive and TrxR1 inh 1.8µM.
Screening CCC(=O)Oc1ccc2c(c1)O/C(=C\c1ccco1)C2=O returned Eya2 phos inh inactive, USP2a inh inconclusive, RGS4 inhibitor inactive, GALK inh inactive, TrxR1 substrate inactive and TrxR1 inh 79µM.
CCn1c2ccccc2c2nnc(N3CCN(c4ccc(OC)cc4)CC3)nc21 was read as RGS4 inhibitor inactive, TrxR1 substrate inactive and TrxR1 inh inactive.
For CCOC(=O)c1ccc(N2CCN(c3ccccc3F)CC2)c(NC(=O)Nc2ccc(Cl)c(Cl)c2)c1 the results were RGS4 inhibitor inactive, TrxR1 substrate inactive and TrxR1 inh inactive.
`O=C(NCN1CCc2ccccc2C1)c1cnccn1` gave Eya2 phos inh inactive, USP2a inh inactive, RGS4 inhibitor inactive, GALK inh inactive, TrxR1 substrate inactive and TrxR1 inh 20µM.
Oc1ccc(CN2CCN(Cc3ccccc3)CC2)c2cccnc12 was read as Eya2 phos inh inactive, USP2a inh inactive, RGS4 inhibitor inactive, GALK inh inactive, TrxR1 substrate inactive and TrxR1 inh 14µM.
Screening CCOC(=O)N1CCN(c2cc(=O)n(-c3ccc(Br)cc3)c(=O)[nH]2)CC1 returned Eya2 phos inh inactive, USP2a inh inactive, RGS4 inhibitor inactive, GALK inh inactive, TrxR1 substrate inactive and TrxR1 inh 17.8µM.
